Shown are actives, neighbours in structure and some others; about 3.8% of the full set was active somewhere.
HSF1 inh = HSF1 inhibition; NIH3T3-HGL HSE-luciferase, MG132-induced, luminescence 8 h; stronger effect = lower value; activity change, negative = inhibition, % at 7.5 µM (by protocol); 0.77% of 300,000 active; AID 2098;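 active means more than half of replicate wells show activity change below -50%, luminescence cut by over half; inconclusive means some wells, but at most half, below -50%; inactive means no replicate well below -50%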;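 further: luciferase reports HSF-1 transcriptional activity via heat shock element; 0% = median of DMSO wells and -100% = zero luminescence signal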
esBAF inh = inhibitors of esBAF chromatin remodeling in mouse ES cells. Bmi1-luciferase knock-in reporter, 24 h; 100% = twice the neutral-well signal. AID 602393. reporter increase, % at 12.5 µM. 2% of 350,000 active; in the data active means activation above about 40%; inconclusive means no clear call, values can overlap the other calls;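 further: 0% = median of the plate's neutral control wells and 100% = double that signal; a rise in the Bmi1 reporter signal indicates esBAF inhibition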
HSF1 activator = increases HSF-1 driven luciferase reporter signal. AID 504408. 1.7% of 300,000 active. NIH3T3-HGL HSF-1 luciferase reporter, MG132, 8 h; 100% = twice DMSO control signal. activation, % at 9 µM;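 active means mean replicate activation of at least 50% with a set share of replicates each reaching 50%; inconclusive means only one of those two conditions met; inactive means mean below 50% and too few replicates reaching it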;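 further: 0% = median of the neutral control wells and 100% = twice that signal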
Wnt act = activates Wnt/beta-catenin signaling in a reporter cell assay. activation, % at 9.35 µM. activator, plate reader. 1.2% of 300,000 active. AID 743398; in the data active means activation above about 30%, passing the limit was not always enough; inconclusive means no clear call, values can overlap the other calls;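 further: 0% = neutral control wells and 100% = positive control wells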
MITF TRPM1 HTS = activators of MITF-driven TRPM1 promoter activity in SK-MEL-5 cells; SK-MEL-5 TRPM1-promoter luciferase, 24 h; % of positive control, neutral wells = 0; activation, % at 12.5 µM; 0.75% of 300,000 active;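 active means mean activation of at least 80% with every replicate also reaching 80%; inconclusive means mean reaches 80% but some replicate falls short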;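 further: 0% = neutral control wells and 100% = parthenolide positive control wells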
An asterisk follows results filed as active.

How did N#C/C(=N\Nc1ccccc1[N+](=O)[O-])C(=N)N1CCCCC1 do in these assays?
HSF1 inh: 35; esBAF inh: 51*; HSF1 activator: 64*; Wnt act: 54*; MITF TRPM1 HTS: 57

How did COc1cc(NS(=O)(=O)c2cc(C)ccc2OC)c(OC)cc1Cl do in these assays?
HSF1 inh: 20; esBAF inh: -5; HSF1 activator: 67*; MITF TRPM1 HTS: -1

Results for CC(C)(C)c1csc(N/N=C/c2cccnc2)n1 ?
HSF1 inh: 0; esBAF inh: 34*; HSF1 activator: 1; Wnt act: 12; MITF TRPM1 HTS: 58

Results for COc1ccc(S(=O)(=O)Nc2ccc3c(c2)C(=O)N([C@@H](C)CO)C[C@H](C)[C@H](CN(C)Cc2ccc(Oc4ccccc4)cc2)O3)cc1 ?
esBAF inh: 4

How did CC1CCCN(c2ncnc3c2cnn3-c2ccccc2)C1 (stereo not given) do in these assays?
HSF1 inh: -61*; esBAF inh: -71; HSF1 activator: -68; Wnt act: -3; MITF TRPM1 HTS: -40

What do the screens show for `COCC(=O)N1C[C@H]2[C@@H](c3ccccc31)[C@@H](CO)N2C(=O)Nc1ccccc1Cl`?
esBAF inh: -7

How did COc1cc(N)ccc1C(=O)O do in these assays?
HSF1 inh: -60*; esBAF inh: 38; HSF1 activator: -62; Wnt act: 5; MITF TRPM1 HTS: 10

How did CC(=O)c1ccccc1NC(=O)COC(=O)c1cc[n+]([O-])cc1 do in these assays?
esBAF inh: -3; Wnt act: 4; MITF TRPM1 HTS: -3

Results for Fc1ccc(Sc2nc(-c3ccccc3)nnc2C(F)(F)F)cc1 ?
HSF1 inh: 43; esBAF inh: -4; HSF1 activator: 66*; Wnt act: -5; MITF TRPM1 HTS: -23

What do the screens show for `CCOC(=O)c1ccc(NC(=O)N2CCN(S(C)(=O)=O)CC2)cc1`?
HSF1 inh: -53*; esBAF inh: 1; HSF1 activator: -59; Wnt act: -3; MITF TRPM1 HTS: -1

How did C[C@@H]1CN([C@@H](C)CO)C(=O)Cc2cc(NC(=O)C3CCCCC3)ccc2O[C@H]1CN(C)Cc1ccc(-c2ccccc2)cc1 do in these assays?
esBAF inh: -2

How did Cc1cc2c(=O)n(Cc3ccco3)c(SCC(=O)c3ccc(Cl)s3)nc2s1 do in these assays?
HSF1 inh: 27; esBAF inh: 3; HSF1 activator: 78*; MITF TRPM1 HTS: -4

What do the screens show for `Cc1ccc(S(=O)(=O)Nc2ccc3c(c2)C(=O)N([C@H](C)CO)C[C@@H](C)[C@@H](CN(C)Cc2ccncc2)OCCCC[C@H](C)O3)cc1`?
esBAF inh: -21

What do the screens show for `COc1ccccc1C1CC(c2ccc(Br)cc2)=NN1C(=O)c1cccnc1` (stereo not given)?
HSF1 inh: 13; HSF1 activator: -3; Wnt act: -10; MITF TRPM1 HTS: -24

What do the screens show for `N#C/C(=C\c1ccccn1)c1ccccn1`?
HSF1 inh: -60*; esBAF inh: 18; HSF1 activator: -66; Wnt act: 17; MITF TRPM1 HTS: -4

How did C[C@@H]1CN([C@H](C)CO)C(=O)c2cc(NC(=O)Nc3ccc(F)cc3)ccc2O[C@@H]1CN(C)S(=O)(=O)c1ccc(F)cc1 do in these assays?
esBAF inh: -1

What do the screens show for `Cc1ccc(CCNC(=O)Cn2cccc2)cc1`?
HSF1 inh: 25; esBAF inh: 9; HSF1 activator: 52*; MITF TRPM1 HTS: -10

Results for CCCc1ccc2oc(C(=O)N(C)Cc3ccn[nH]3)c(C)c2c1 ?
HSF1 inh: 25; esBAF inh: 75*; HSF1 activator: 33; Wnt act: 7; MITF TRPM1 HTS: 44

How did COCCCNC(=O)c1cn(CCOC)c(=O)c2c1c1ccccc1n2C do in these assays?
HSF1 inh: 2; esBAF inh: 0; HSF1 activator: 5; Wnt act: 18; MITF TRPM1 HTS: -12

How did O=C(OCc1csc(-c2ccccc2)n1)c1ccc(O)cc1 do in these assays?
HSF1 inh: 37; HSF1 activator: 47; Wnt act: 1; MITF TRPM1 HTS: 98*

How did C[C@@H]1CN([C@@H](C)CO)C(=O)c2cc(-c3ccc(C#N)cc3)cnc2O[C@H]1CN(C)C(=O)Nc1ccc(F)cc1 do in these assays?
esBAF inh: 1

How did CN(c1cccc(NC(=O)Nc2cccc(Cl)c2)c1)S(C)(=O)=O do in these assays?
HSF1 inh: 36; esBAF inh: 54*; HSF1 activator: 66*; Wnt act: -3

How did Cc1nn(-c2ccccn2)c(C)c1Oc1ccccc1O do in these assays?
HSF1 inh: 28; esBAF inh: 5; HSF1 activator: inconclusive; MITF TRPM1 HTS: 4

How did COc1ccccc1C(O)(C(=O)N(NC(C)=O)c1ccccc1)c1ccccc1OC do in these assays?
HSF1 inh: -63*; esBAF inh: 0; HSF1 activator: -71; Wnt act: 1; MITF TRPM1 HTS: -2

What do the screens show for `CCCN1C[C@H](C)[C@H](OC)CN(C)C(=O)c2ccc(NC(=O)c3cnccn3)cc2OC[C@H]1C`?
esBAF inh: -5

What do the screens show for `O=c1[nH]c(N/N=C\c2ccc3c(c2)OCO3)nc2ccccc12`?
HSF1 inh: 28; esBAF inh: -2; HSF1 activator: inconclusive; Wnt act: -2; MITF TRPM1 HTS: 52

What do the screens show for `CCOc1ccc(N/C=C/C(=O)c2ccc(OC)c(OC)c2)cc1`?
HSF1 inh: -7; esBAF inh: 70*; HSF1 activator: -3; Wnt act: 5

How did O=C(CSCc1ccc(Cl)cc1)Nc1ccc2c(c1)OCO2 do in these assays?
HSF1 inh: -4; HSF1 activator: 10; MITF TRPM1 HTS: 2

What do the screens show for `CS(=O)(=O)c1nc(-c2ccccc2)cc(C(F)(F)F)n1`?
HSF1 inh: -98*; esBAF inh: 31; HSF1 activator: -98; MITF TRPM1 HTS: -95

Results for Cc1c(C(=O)Nc2nccs2)oc2ccccc12 ?
esBAF inh: 70*; Wnt act: 80*

What do the screens show for `Cc1ccc(-c2noc(CSc3nc(N)cc(N)n3)n2)cc1`?
HSF1 inh: 3; HSF1 activator: 20

What do the screens show for `COc1cc(-c2nc(-c3ccccn3)no2)cc(OC)c1OC`?
HSF1 inh: -7; esBAF inh: 50*; HSF1 activator: -13; MITF TRPM1 HTS: 63

How did O=C(CNCc1ccccc1Cl)Nc1ccc2c(c1)OCCO2 do in these assays?
HSF1 inh: 21; esBAF inh: 52*; HSF1 activator: 41; Wnt act: 3; MITF TRPM1 HTS: inconclusive

What do the screens show for `CCn1cnc2cc(NCc3ccc(N(C)C)cc3)ccc21`?
HSF1 inh: -25; esBAF inh: 36; HSF1 activator: -44; Wnt act: 10; MITF TRPM1 HTS: 9

What do the screens show for `O=C(Cc1cccnc1)N1[C@H](CO)[C@H]2c3ccccc3NC[C@H]21`?
esBAF inh: 2

How did COc1cc(/C=C2\C(=O)N(CCC#N)N=C2C)ccc1OCC(=O)Nc1ccccc1 do in these assays?
HSF1 inh: 42; HSF1 activator: 48; Wnt act: 65*; MITF TRPM1 HTS: 5
